Structures are written as SMILES. Hit rate of the full screen: of about 350,000 compounds, about 5,500 (1.6%) were called active.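 How the source made its calls: active means significant combined selectivity score with lowered wild-type GFP, culture density cut under 30%, mutant RFP and density less affected; inactive means any of these conditions unmet.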 What follows is part of a selection rich in actives, with near analogues and random picks from the rest.

The assay in a line: GFP drop in mixed WT/humanized-ribosome E. coli culture – GFP/RFP fluorescence, OD600, single point, bacterial rRNA inhibitor project, primary screen (AID 720706). The note with it: E. coli WT GFP vs humanized-ribosome RFP mutants, 24 h; GFP signal change (wild-type ribosome): stronger effect = lower value, DMSO median 0, no signal -100; OD600 change: measured here: OD600 growth, DMSO median 0, no signal -100; RFP signal change: measured here: RFP humanized mutant strains, DMSO median 0, no signal -100, concentration not given here.
Turning to `CO[C@@H]1CN(C)C(=O)c2ccc(NC(C)=O)cc2OC[C@@H](C)N(CC2CC2)C[C@H]1C`, the GFP signal change (wild-type ribosome) was 2.26% (inactive), the OD600 change was -1.92% and the RFP signal change was 1.24%.

For the compound `O=C1Nc2ccccc2NC(c2ccc3c(c2)OCO3)=C1N(Cc1ccc(F)cc1)C(=O)c1ccco1`, the GFP signal change (wild-type ribosome) was -28.3% (active), the OD600 change was -22.6% and the RFP signal change is 8%.

Take `C[C@@H]1CCCCO[C@H](CN(C)C(=O)NC2CCCCC2)[C@H](C)CN([C@@H](C)CO)C(=O)c2cc(NC(=O)C3CCCCC3)ccc2O1`: the GFP signal change (wild-type ribosome) was -5.13% (inactive), the OD600 change is -0.493% and the RFP signal change was -3.14%.

Consider `CNC[C@@H]1Oc2ccc(N(C)C)cc2CC(=O)N(C)C[C@@H]1C`, for which the GFP signal change (wild-type ribosome) is -0.679% (inactive), the OD600 change was 1.44% and the RFP signal change is -1.38%.

Turning to `COc1ccc(S(=O)(=O)Nc2ccc3c(c2)CC(=O)N([C@@H](C)CO)C[C@H](C)[C@@H](CN(C)Cc2ccc(C(=O)O)cc2)O3)cc1`, the GFP signal change (wild-type ribosome) is -0.025% (inactive), the OD600 change was determined as -7.85% and the RFP signal change was -0.315%.

In the case of `O=C(Nc1ccc(Cl)c(Cl)c1)c1ccccc1NC(=O)C1CC=CCC1C(=O)O` (stereo not drawn), the GFP signal change (wild-type ribosome) is -35.4% (inactive), the OD600 change was -49.6% and the RFP signal change is -4.13%.

As to `COCCNC(=O)/C(C#N)=C/c1cccc(OCc2ccccc2)c1`, the GFP signal change (wild-type ribosome) is -27.3% (active), the OD600 change was -3.28% and the RFP signal change was -7.68%.

As for `O=S1(=O)N=C(N(CCO)/N=C/c2ccccc2F)c2ccccc21`, the GFP signal change (wild-type ribosome) was -21.1% (active), the OD600 change was -9.01% and the RFP signal change was 2.34%.

For the compound `C=CCOC(=O)C1=C(C)NC(C)=C(C(=O)OCC=C)C1c1cccs1`, the GFP signal change (wild-type ribosome) is -17.1% (active), the OD600 change was -4.32% and the RFP signal change is 3.89%.

Regarding `CCC(=O)N1CC(=O)N2[C@H](CO)[C@@H](c3ccc(-c4ccc(C(=O)N(C)C)cc4)cc3)[C@@H]2C1`, the GFP signal change (wild-type ribosome) is -0.311% (inactive), the OD600 change turned out to be -1.8% and the RFP signal change is 0.455%.

In the case of `CCN(CC)S(=O)(=O)c1cc(C(=O)Nc2cc(S(=O)(=O)N3CCOCC3)ccc2N2CCCC2)ccc1F`, the GFP signal change (wild-type ribosome) was -10.4% (inactive), the OD600 change turned out to be -14.8% and the RFP signal change is 1.19%.

As to `CCOC(=O)c1c(CC(C)C)csc1/N=C/C1=C(O)CCCC1=O`, the GFP signal change (wild-type ribosome) was -13.2% (inactive), the OD600 change is -8.82% and the RFP signal change is 21.8%.

As for `CCc1cccc(C)c1N1C(=O)CN(Cc2ccccc2)C1=S`, the GFP signal change (wild-type ribosome) is 1.91% (inactive), the OD600 change was -44.9% and the RFP signal change is -8.39%.

As for `CCCN(C)C[C@@H]1Oc2ncc(-c3ccccc3F)cc2C(=O)N([C@@H](C)CO)C[C@@H]1C`, the GFP signal change (wild-type ribosome) was 9.44% (inactive), the OD600 change turned out to be 19.7% and the RFP signal change came to -1.32%.

Turning to `CC(=O)NC(c1ccccc1)c1nc(-c2cccc(C(C)C)c2)cs1` (stereo not drawn), the GFP signal change (wild-type ribosome) was 2.35% (inactive), the OD600 change was found to be -27.5% and the RFP signal change was 4.32%.

Consider `CCCNC(=O)c1cc2c(c(-c3cccc(-c4ccc(F)cc4)c3)n1)[C@@H](CCO)N([S@](=O)C(C)(C)C)C2`, for which the GFP signal change (wild-type ribosome) is -7.84% (inactive), the OD600 change was -6.59% and the RFP signal change was 26.4%.

Regarding `Cc1noc(C)c1S(=O)(=O)Nc1ccc2c(c1)C(=O)N([C@H](C)CO)C[C@H](C)[C@H](CN(C)S(=O)(=O)c1cn(C)cn1)OCCCC[C@@H](C)O2`, the GFP signal change (wild-type ribosome) is -2.25% (inactive), the OD600 change was -4.58% and the RFP signal change is -3.75%.

Turning to `Cc1ccc(S(=O)(=O)NCCC(c2ccccc2)c2ccccc2)cc1C(=O)O`, the GFP signal change (wild-type ribosome) is -40.5% (active), the OD600 change is -24.2% and the RFP signal change is -13.9%.

With `CCc1ccccc1OCC(=O)Nc1ccc2c(c1)OCCO2`, the GFP signal change (wild-type ribosome) was -18.9% (inactive), the OD600 change is -29.9% and the RFP signal change came to 1.18%.

For the compound `Cc1ccccc1NC(=O)CCOc1ccccc1`, the GFP signal change (wild-type ribosome) was 6.54% (inactive), the OD600 change turned out to be -4.25% and the RFP signal change was 2.04%.

`CCc1ccc(C2=CC(=O)CC(C)(C)C2=O)cc1`: the GFP signal change (wild-type ribosome) was 9.3% (inactive), the OD600 change is 6.63% and the RFP signal change came to 1.11%.

With `O=S(=O)([N-]c1nc2ccccc2nc1-[n+]1ccc(Cc2ccccc2)cc1)c1ccc(Br)s1`, the GFP signal change (wild-type ribosome) is -29.2% (active), the OD600 change is -18.6% and the RFP signal change was -0.481%.

For the compound `OC[C@@H]1[C@@H](c2ccccc2)C2(CN(Cc3cccc(F)c3)C2)N1CC1CCCC1`, the GFP signal change (wild-type ribosome) is -23.5% (inactive), the OD600 change stood at -64.7% and the RFP signal change was 20.6%.

In the case of `COc1ccc(Cl)cc1NC(=O)NC(C)C(C)(C)C` (stereo not drawn), the GFP signal change (wild-type ribosome) was -0.51% (inactive), the OD600 change is 1.25% and the RFP signal change is 0.006%.

`CC(C)C#Cc1ccc2c(c1)O[C@@H](CN(C)C(=O)CN(C)C)[C@@H](C)CN([C@H](C)CO)S2(=O)=O`: the GFP signal change (wild-type ribosome) was 2.76% (inactive), the OD600 change was 1.18% and the RFP signal change was determined as -1.07%.

For `CCC(=O)N(C)C[C@H]1Oc2cc(/C=C/c3ccccc3)ccc2S(=O)(=O)N([C@H](C)CO)C[C@@H]1C`, the GFP signal change (wild-type ribosome) is -13.8% (inactive), the OD600 change was -24.1% and the RFP signal change was 1.56%.

For `CN1c2ccc(-c3ccccc3F)cc2[C@@H]2[C@@H](CCN2C(=O)CN2CCOCC2)[C@H]1CO`, the GFP signal change (wild-type ribosome) is -2.46% (inactive), the OD600 change was determined as -0.94% and the RFP signal change is -0.302%.

`O=C(C[C@@H]1C[C@@H]2c3cc(NC(=O)c4ccc5c(c4)OCO5)ccc3O[C@@H]2[C@H](CO)O1)NCC1CC1`: the GFP signal change (wild-type ribosome) is -0.47% (inactive), the OD600 change was -2.45% and the RFP signal change was 1.83%.

`COc1ccccc1C(=O)NCCC(=O)NCC(c1ccco1)N1CCCCC1` (stereo not drawn): the GFP signal change (wild-type ribosome) is 3.93% (inactive), the OD600 change worked out at 11.1% and the RFP signal change was 2.81%.

As for `COc1ccc(S(=O)(=O)Nc2ccc3c(c2)C(=O)N([C@H](C)CO)C[C@H](C)[C@H](CN(C)S(=O)(=O)c2ccc(Cl)cc2)O3)cc1`, the GFP signal change (wild-type ribosome) was -0.9% (inactive), the OD600 change was -8.14% and the RFP signal change is 4.68%.

On to `C[C@H]1CN([C@@H](C)CO)C(=O)Cc2cc(NC(=O)C3CC3)ccc2O[C@H]1CN(C)S(=O)(=O)c1ccc(Cl)cc1`, for which the GFP signal change (wild-type ribosome) was -2.58% (inactive), the OD600 change was found to be -5.07% and the RFP signal change was determined as 2.87%.

These data come from PubChem BioAssay AID720706 (Broad Institute, 2013).
